What was measured:
Assay in all cases: DAPPL (digital affinity profiling via proximity ligation, sequencing); 10 mM Tris-HCl pH 7.5, 50 mM NaCl, 1 mM DTT, 4% glycerol, room temperature, 30 min; GST-TFs on glutathione beads, 16-mer random dsDNA library, 0.1% formaldehyde crosslink after washing; high values mean tight binding
Conditions in all cases: protein: recombinant; tags: N-terminal GST; dsDNA, one strand shown
FEV = target: T1, FEV (Homo sapiens, UniProt Q99581 1-238)
T1 sequence: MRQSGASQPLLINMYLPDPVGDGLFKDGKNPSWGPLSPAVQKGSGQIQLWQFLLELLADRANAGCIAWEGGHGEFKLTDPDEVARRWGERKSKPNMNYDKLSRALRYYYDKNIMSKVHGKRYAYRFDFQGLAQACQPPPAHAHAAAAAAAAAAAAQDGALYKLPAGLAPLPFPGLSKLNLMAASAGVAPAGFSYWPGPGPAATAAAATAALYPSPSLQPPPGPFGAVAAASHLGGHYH
Method in brief: (§1)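 A tag-only sample was pooled with DNA-barcoded human transcription factors that had been expressed in yeast as GST fusions and captured on glutathione beads. The pools were incubated for 30 min at room temperature with 200 nmole of a random double-stranded 16-mer DNA library in Tris/NaCl/DTT/glycerol buffer, then washed, crosslinked with 0.1% formaldehyde, proximity-ligated (BsaI/T4 ligase, 1 h, 37 °C), PCR-amplified and sequenced on an Illumina NextSeq500. Binding signal is each hexamer's read frequency for a factor divided by its frequency for the tag-only sample.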

ETV5 = ETV5 (Homo sapiens, UniProt P41161 1-510)
Sequence of ETV5 (P41161 whole entry): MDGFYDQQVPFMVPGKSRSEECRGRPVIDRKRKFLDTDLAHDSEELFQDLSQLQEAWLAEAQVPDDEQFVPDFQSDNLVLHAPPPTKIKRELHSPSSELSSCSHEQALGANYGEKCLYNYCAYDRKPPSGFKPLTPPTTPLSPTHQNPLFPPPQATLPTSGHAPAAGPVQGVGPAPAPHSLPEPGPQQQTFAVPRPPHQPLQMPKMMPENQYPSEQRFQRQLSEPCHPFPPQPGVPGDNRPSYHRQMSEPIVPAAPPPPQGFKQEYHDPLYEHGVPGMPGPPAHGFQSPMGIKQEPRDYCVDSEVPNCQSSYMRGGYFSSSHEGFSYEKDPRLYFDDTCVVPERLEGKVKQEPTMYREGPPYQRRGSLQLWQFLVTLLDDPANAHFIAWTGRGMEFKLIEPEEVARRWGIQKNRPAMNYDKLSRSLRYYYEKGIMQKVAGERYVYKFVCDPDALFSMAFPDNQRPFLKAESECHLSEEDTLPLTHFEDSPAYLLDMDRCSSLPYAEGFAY
Method in brief: as §1

SPIC = target: T2, SPIC (Homo sapiens, UniProt Q8N5J4 1-248)
T2 sequence: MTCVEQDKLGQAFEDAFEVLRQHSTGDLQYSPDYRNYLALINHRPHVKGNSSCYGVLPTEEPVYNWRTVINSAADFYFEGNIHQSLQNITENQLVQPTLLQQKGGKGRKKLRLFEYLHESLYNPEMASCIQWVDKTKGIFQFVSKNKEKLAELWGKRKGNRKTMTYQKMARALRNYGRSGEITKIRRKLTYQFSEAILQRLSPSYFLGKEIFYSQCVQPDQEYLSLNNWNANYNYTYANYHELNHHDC
Method in brief: as §1

ELF4 = ELF4 (Homo sapiens, UniProt Q99607 1-663)
Sequence of ELF4 (Q99607 whole entry): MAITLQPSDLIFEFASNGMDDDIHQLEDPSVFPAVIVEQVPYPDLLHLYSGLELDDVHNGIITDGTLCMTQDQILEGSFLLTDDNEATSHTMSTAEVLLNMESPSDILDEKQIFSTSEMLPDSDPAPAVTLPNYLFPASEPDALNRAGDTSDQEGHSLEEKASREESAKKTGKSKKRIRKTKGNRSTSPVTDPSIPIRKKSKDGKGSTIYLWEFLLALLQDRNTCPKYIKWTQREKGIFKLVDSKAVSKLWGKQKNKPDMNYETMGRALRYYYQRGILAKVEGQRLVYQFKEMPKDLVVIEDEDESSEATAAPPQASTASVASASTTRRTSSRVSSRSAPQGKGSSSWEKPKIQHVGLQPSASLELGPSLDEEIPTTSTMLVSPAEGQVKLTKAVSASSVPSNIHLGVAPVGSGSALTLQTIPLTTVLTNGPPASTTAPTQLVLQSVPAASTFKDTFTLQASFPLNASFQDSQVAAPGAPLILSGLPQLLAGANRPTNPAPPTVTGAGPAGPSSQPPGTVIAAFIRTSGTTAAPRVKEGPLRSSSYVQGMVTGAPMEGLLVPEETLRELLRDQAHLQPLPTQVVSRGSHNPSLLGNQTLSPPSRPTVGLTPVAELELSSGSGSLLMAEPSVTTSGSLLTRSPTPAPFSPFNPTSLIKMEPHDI
Method in brief: as §1

ELK4 = target: T3, ELK4 (Homo sapiens, UniProt P28324-2 1-405)
T3 sequence: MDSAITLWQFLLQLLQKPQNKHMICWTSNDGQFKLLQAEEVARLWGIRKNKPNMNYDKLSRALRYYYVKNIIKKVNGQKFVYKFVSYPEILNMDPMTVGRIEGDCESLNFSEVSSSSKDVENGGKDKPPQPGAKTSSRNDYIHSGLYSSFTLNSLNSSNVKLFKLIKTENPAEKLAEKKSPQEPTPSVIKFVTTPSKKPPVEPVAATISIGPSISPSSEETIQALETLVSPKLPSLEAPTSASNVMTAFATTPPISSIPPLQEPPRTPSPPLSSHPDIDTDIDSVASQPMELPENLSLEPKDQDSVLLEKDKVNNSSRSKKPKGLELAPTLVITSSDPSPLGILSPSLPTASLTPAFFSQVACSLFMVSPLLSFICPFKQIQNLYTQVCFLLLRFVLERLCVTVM
Method in brief: as §1

ETV2 = target: T4, ETV2 (Homo sapiens, UniProt O00321 1-342)
T4 sequence: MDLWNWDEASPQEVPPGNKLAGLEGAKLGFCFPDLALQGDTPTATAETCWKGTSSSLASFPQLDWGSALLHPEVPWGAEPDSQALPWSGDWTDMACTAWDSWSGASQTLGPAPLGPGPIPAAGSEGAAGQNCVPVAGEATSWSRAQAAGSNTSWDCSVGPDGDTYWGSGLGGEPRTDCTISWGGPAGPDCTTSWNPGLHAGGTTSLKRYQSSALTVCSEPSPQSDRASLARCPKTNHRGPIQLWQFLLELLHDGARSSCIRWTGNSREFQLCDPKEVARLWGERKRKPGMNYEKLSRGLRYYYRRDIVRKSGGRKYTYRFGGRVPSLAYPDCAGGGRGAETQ
Method in brief: as §1

ELF3 = target: T5, ELF3 (Homo sapiens, UniProt P78545 1-371)
T5 sequence: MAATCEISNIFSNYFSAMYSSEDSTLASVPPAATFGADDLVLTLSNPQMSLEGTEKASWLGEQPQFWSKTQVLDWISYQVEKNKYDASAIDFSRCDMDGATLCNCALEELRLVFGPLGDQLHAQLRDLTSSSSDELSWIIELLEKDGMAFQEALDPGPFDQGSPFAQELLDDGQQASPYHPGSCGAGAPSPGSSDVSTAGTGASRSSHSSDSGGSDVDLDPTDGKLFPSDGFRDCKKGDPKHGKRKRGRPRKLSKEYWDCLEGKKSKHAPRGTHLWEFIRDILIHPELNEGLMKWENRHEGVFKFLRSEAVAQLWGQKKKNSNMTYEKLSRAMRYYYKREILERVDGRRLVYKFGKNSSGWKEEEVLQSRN
Method in brief: as §1

ETV1 = ETV1 (Homo sapiens, UniProt P50549 1-477)
Sequence of ETV1 (P50549 whole entry): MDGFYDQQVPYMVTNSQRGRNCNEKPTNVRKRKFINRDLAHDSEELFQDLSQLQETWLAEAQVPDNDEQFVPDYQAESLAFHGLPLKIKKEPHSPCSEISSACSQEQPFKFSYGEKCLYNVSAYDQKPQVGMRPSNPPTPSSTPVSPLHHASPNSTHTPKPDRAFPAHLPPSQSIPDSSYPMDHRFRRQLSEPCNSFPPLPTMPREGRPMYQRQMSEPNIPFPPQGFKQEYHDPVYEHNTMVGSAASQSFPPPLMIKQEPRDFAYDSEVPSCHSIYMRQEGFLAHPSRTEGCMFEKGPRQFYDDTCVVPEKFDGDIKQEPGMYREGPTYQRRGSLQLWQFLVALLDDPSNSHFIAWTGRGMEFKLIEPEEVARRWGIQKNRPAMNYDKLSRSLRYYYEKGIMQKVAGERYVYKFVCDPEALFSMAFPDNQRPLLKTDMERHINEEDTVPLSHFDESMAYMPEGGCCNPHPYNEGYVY
Method in brief: as §1

ERF = target: T6, ERF (Homo sapiens, UniProt P50548 1-548)
T6 sequence: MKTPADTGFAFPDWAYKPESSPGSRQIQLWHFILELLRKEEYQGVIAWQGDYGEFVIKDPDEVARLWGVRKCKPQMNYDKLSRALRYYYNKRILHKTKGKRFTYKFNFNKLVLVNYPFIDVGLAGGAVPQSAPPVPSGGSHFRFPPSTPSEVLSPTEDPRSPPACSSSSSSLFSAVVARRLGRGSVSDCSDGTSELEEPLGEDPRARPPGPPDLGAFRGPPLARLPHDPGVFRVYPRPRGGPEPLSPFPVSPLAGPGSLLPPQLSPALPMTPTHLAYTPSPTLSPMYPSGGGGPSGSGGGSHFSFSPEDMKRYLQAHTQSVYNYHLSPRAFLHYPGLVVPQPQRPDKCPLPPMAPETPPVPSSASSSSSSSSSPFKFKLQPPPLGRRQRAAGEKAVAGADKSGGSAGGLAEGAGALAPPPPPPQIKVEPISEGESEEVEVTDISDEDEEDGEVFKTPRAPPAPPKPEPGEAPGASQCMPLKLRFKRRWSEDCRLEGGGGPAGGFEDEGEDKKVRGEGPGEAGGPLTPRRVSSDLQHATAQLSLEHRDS
Method in brief: as §1

ETV3L = target: T7, ETV3L (Homo sapiens, UniProt Q6ZN32 1-361)
T7 sequence: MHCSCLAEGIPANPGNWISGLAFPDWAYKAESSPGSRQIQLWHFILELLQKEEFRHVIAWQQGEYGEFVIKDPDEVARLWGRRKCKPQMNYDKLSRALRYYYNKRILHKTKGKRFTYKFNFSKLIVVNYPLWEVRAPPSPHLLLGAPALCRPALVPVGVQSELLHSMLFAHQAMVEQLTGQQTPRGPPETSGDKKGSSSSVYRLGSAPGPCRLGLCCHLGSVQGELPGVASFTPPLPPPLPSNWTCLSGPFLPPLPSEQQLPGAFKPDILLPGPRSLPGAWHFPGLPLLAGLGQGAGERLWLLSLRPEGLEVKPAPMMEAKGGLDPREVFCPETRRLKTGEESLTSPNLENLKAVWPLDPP
Method in brief: as §1

ETS2 = target: T8, ETS2 (Homo sapiens, UniProt P15036 1-469)
T8 sequence: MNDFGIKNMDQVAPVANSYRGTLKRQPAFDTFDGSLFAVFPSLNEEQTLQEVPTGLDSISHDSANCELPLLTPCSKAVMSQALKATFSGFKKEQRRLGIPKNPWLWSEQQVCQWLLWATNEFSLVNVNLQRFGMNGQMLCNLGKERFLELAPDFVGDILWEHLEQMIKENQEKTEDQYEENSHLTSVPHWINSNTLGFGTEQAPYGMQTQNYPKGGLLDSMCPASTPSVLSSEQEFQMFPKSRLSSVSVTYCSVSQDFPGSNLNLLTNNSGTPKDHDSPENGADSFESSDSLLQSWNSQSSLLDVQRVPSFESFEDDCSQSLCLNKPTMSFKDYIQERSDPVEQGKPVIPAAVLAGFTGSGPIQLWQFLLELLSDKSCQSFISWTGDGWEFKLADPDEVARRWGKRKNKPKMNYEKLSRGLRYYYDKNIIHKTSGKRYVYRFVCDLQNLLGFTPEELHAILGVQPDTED
Method in brief: as §1

SPDEF = target: T9, SPDEF (Homo sapiens, UniProt O95238 1-335)
T9 sequence: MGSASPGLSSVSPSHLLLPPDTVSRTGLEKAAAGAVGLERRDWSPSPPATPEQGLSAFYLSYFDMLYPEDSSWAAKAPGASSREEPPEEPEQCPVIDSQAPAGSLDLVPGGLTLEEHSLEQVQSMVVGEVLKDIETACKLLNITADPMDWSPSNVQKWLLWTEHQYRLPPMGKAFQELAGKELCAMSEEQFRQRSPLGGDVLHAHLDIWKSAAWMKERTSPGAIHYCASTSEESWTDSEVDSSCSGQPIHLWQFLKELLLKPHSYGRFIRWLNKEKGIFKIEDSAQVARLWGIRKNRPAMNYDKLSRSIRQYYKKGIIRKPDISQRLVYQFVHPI
Method in brief: as §1

ETV7 = target: T10, ETV7 (Homo sapiens, UniProt Q9Y603 1-341)
T10 sequence: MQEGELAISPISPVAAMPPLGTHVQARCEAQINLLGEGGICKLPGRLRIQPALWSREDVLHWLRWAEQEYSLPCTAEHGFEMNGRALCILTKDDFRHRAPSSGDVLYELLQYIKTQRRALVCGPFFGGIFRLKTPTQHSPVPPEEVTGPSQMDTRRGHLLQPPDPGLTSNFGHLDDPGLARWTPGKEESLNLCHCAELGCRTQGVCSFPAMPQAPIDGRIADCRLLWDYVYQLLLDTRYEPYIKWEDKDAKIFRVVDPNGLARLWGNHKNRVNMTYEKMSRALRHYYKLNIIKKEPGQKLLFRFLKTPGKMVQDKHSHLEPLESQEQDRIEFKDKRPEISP
Method in brief: as §1

ELF5 = target: T11, ELF5 (Homo sapiens, UniProt Q9UKW6-2 1-255)
T11 sequence: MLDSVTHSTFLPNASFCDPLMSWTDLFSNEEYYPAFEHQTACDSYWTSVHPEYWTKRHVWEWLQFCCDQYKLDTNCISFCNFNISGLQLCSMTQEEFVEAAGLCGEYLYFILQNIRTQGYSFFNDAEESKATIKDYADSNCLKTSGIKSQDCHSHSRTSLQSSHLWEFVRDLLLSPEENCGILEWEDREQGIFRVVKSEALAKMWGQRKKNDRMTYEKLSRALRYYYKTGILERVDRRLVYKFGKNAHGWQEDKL
Method in brief: as §1

ETV3 = target: T12, ETV3 (Homo sapiens, UniProt P41162-2 1-143)
T12 sequence: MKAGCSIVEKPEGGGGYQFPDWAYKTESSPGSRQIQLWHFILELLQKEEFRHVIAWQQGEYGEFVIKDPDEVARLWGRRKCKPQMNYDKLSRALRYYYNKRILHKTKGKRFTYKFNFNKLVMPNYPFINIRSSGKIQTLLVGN
Method in brief: as §1

ETV6 = ETV6 (Homo sapiens, UniProt P41212 1-452)
Sequence of ETV6 (P41212 whole entry): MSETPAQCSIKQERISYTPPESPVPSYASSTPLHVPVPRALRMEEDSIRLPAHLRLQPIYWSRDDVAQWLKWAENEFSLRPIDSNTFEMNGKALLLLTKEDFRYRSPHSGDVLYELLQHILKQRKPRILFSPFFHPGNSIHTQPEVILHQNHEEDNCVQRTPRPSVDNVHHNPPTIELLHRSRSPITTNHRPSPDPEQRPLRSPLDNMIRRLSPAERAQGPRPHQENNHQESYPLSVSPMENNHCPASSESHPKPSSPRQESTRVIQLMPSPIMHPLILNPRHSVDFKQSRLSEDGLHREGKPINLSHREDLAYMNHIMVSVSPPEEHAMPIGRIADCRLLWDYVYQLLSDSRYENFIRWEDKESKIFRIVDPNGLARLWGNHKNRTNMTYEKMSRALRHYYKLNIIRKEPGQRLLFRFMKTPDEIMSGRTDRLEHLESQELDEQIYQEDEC
Method in brief: as §1

| Sequence | binding signal (FEV) | binding signal (ETV5) | binding signal (SPIC) | binding signal (ELF4) | binding signal (ELK4) | binding signal (ETV2) | binding signal (ELF3) | binding signal (ETV1) | binding signal (ERF) | binding signal (ETV3L) | binding signal (ETS2) | binding signal (SPDEF) | binding signal (ETV7) | binding signal (ELF5) | binding signal (ETV3) | binding signal (ETV6) |
| --- | --- | --- | --- | --- | --- | --- | --- | --- | --- | --- | --- | --- | --- | --- | --- | --- |
| GTTATG | 1.03 fold enrichment (6-mer frequency, TF over GST control) | 1.14 fold enrichment (6-mer frequency, TF over GST control) | 1.23 fold enrichment (6-mer frequency, TF over GST control) | 1.1 fold enrichment (6-mer frequency, TF over GST control) | 1.23 fold enrichment (6-mer frequency, TF over GST control) | 1.14 fold enrichment (6-mer frequency, TF over GST control) | 1.25 fold enrichment (6-mer frequency, TF over GST control) | 1.14 fold enrichment (6-mer frequency, TF over GST control) | 1.05 fold enrichment (6-mer frequency, TF over GST control) | 1.11 fold enrichment (6-mer frequency, TF over GST control) | 1.1 fold enrichment (6-mer frequency, TF over GST control) | 1.12 fold enrichment (6-mer frequency, TF over GST control) | 1.12 fold enrichment (6-mer frequency, TF over GST control) | 1.06 fold enrichment (6-mer frequency, TF over GST control) | 1.14 fold enrichment (6-mer frequency, TF over GST control) | 1.21 fold enrichment (6-mer frequency, TF over GST control) |
| CGTTAC | 1.13 fold enrichment (6-mer frequency, TF over GST control) | 1.08 fold enrichment (6-mer frequency, TF over GST control) | 1.05 fold enrichment (6-mer frequency, TF over GST control) | 1.07 fold enrichment (6-mer frequency, TF over GST control) | 1.02 fold enrichment (6-mer frequency, TF over GST control) | 1.02 fold enrichment (6-mer frequency, TF over GST control) | 1.04 fold enrichment (6-mer frequency, TF over GST control) | 1.17 fold enrichment (6-mer frequency, TF over GST control) | 1.16 fold enrichment (6-mer frequency, TF over GST control) | 1.18 fold enrichment (6-mer frequency, TF over GST control) | 1.23 fold enrichment (6-mer frequency, TF over GST control) | 1.1 fold enrichment (6-mer frequency, TF over GST control) | 1.11 fold enrichment (6-mer frequency, TF over GST control) | 1.15 fold enrichment (6-mer frequency, TF over GST control) | 1.14 fold enrichment (6-mer frequency, TF over GST control) | 1.12 fold enrichment (6-mer frequency, TF over GST control) |
